Source: PubChem BioAssay AID624126 (The Scripps Research Institute Molecular Screening Center, 2012)
The whole screen tested about 360,000 compounds, of which about 1,400 (0.39%) were called active. The sample holds actives, similar compounds and a random draw of the others, so the mix is not that of the screen.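 The calls were made as follows: active = activation above its plate's cutoff, the mean activation of sample wells plus 3 SD; inactive = the rest.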

Target: Muscarinic acetylcholine receptor M4 (Homo sapiens) (UniProt P08173)
Sequence (P08173 whole entry, looked up): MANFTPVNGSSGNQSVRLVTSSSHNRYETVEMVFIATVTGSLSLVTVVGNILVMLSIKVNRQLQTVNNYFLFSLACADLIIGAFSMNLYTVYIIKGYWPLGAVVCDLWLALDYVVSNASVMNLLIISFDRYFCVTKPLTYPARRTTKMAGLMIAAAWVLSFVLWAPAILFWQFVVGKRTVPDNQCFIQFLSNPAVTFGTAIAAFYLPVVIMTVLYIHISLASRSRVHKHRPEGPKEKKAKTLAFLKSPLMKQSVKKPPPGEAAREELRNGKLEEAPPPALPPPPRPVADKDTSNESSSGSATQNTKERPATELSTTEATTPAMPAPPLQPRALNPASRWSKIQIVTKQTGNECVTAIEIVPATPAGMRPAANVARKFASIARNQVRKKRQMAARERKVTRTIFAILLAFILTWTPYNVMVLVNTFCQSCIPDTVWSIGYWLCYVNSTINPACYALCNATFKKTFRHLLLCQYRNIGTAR
Test: human M4 muscarinic receptor positive allosteric modulators, primary screen, CHO-K1 cells, Fluo-8 calcium fluorescence (AID 624126)
Conditions: CHO-K1 hM4/Gqi5, Fluo-8 calcium fluorescence, ACh EC20; at 3 µM; stronger effect = higher value; 0% = ACh EC20, 100% = maximal ACh

activation, active:
CCc1ccc(NC(=O)C(C)OC(=O)/C=C/c2cccc([N+](=O)[O-])c2)cc1 (stereo unspecified) 30.3%
NS(=O)(=O)c1cccnc1Nc1cccc(Cl)c1 24.9%
CCOc1ccc2[nH]c(=O)c(C(c3nnnn3CCOC)N3CCOCC3)cc2c1 (stereo unspecified) 33.2%
O=C(Nc1nnc(C2CC2)s1)c1ccccn1 28.3%
CCN(CC(=O)NCc1cccs1)C(=O)/C=C/c1ccc(C)cc1 23.5%
CC(C)CCN1C(=O)c2ccc(C(=O)Nc3cccc(S(N)(=O)=O)c3)cc2C1=O 23.1%
NCC(=O)c1cccc2ccc[n+]([O-])c12 17.3%
CCn1c(SCC(=O)Nc2cc(C)ccc2C)nnc1-c1cnccn1 35.7%
Cc1c(C=O)c2ccccn2c1C(=O)c1ccncc1 30.8%
O=C(Nc1ccccc1Cl)c1ccccc1S(=O)(=O)c1ccccc1[N+](=O)[O-] 24.3%
COc1ccc(C(=O)CN2C(=O)NC3(CCc4ccccc43)C2=O)c(OC)c1 (stereo unspecified) 22.9%
Cn1c(SCC(=O)c2ccccc2)ncc(C(=O)Nc2ccc(F)cc2)c1=O 21.6%
CCOc1ccc(NC(=O)[C@H](C)NC(=O)C2CC(=O)N(c3ccc(OC)cc3)C2)cc1 (stereo partly specified) 17.5%
O=C(c1ccccc1)N1CCN(c2ccc([N+](=O)[O-])c(NCc3ccco3)c2)CC1 21.4%
CNCC(O)CN1CCN(c2ccccc2OC)CC1 (stereo unspecified) 19.7%
CSc1nc(C)cc(SC(C(C)=O)C(=O)Nc2ccccc2)n1 (stereo unspecified) 22.6%
COCCn1c(SCC(=O)N2CCCCCC2)nc2c(c1=O)SCC2 28%

activation, inactive:
CCOCCCn1c(SCC(=O)Nc2cc(OC)ccc2OC)nc2ccccc2c1=O -0.05%
O=C(c1[nH]ncc1-c1ccc(Cl)cc1)C1CO1 (stereo unspecified) -6.34%
O=C(NCc1cccnc1)C12CC3CC(CC(C3)C1)C2 -4.11%
O=C(CN1CCSCC1)N/N=C/c1ccc(F)cc1F 4.64%
Cc1cccc(C)c1-n1nnnc1C1(C)CCC(=O)N1CCOc1ccccc1 (stereo unspecified) 6%
Cc1ccc(S(=O)(=O)CCC(=O)OCc2ccccc2)cc1 1.2%
Cc1cccc(N(C)C(=O)c2cc(S(=O)(=O)N3CCCCC3)c[nH]2)c1 -3.91%
Cn1cnc2c1c(=O)n(Cc1ccccc1C#N)c(=O)n2C 1.16%
CC(=O)c1c(C)[nH]c(C(=O)N2CCN(S(=O)(=O)c3ccc(F)c(F)c3)CC2)c1C 1.38%
CC[C@]1(O)CC2CN(CCc3c([nH]c4ccccc34)[C@@](C(=O)OC)(c3cc4c(cc3OC)N(C=O)[C@H]3[C@@](O)(C(=O)OC)[C@H](OC(C)=O)[C@]5(CC)C=CCN6CC[C@]43[C@@H]65)C2)C1 (stereo partly specified) -0.6%
COc1cccc(NC(=O)Cn2c3ccccc3c3nc4n(c(=O)c32)CCS4)c1 7.32%
OCCCNc1nccc(-c2cc(Nc3cccc(Cl)c3)ncn2)n1 4.57%
CCOC(=O)c1sc(NC(=O)CSc2n[nH]c(CC)n2)nc1C -9.01%
Cc1cccc(-c2c(NC(=O)c3ccco3)oc3ccc(Cl)cc3c2=O)c1 7.81%
CCN(CC)S(=O)(=O)c1ccc(NC(=O)c2cccnc2Cl)c(NC(=O)c2cccnc2Cl)c1 2.53%
O=C(Cn1c(=O)n(Cc2ccco2)c(=O)c2ccccc21)NCC1CCCO1 (stereo unspecified) 5.16%
CN(Cc1ccccc1)C(=O)c1ccc(NC2=NC3CS(=O)(=O)CC3S2)cc1 (stereo unspecified) -4.53%
COc1ccc(-c2oc3ncn(Cc4ccco4)c(=N)c3c2-c2ccc(OC)cc2)cc1 -6.61%
C/C(CC(=O)Nc1ccc(C)cc1C)=N\NC(=O)C(C)C 2.54%
O=C1CCCCC1Sc1ccc(Cl)cc1[N+](=O)[O-] (stereo unspecified) -0.97%
CCOc1ccc(NS(=O)(=O)c2ccc(C(=O)NCC3CCCO3)cc2)cc1 (stereo unspecified) -2.16%
COC(=O)c1ccc(COC(=O)c2cnc(Cl)c(Cl)c2)cc1 1.26%
CN(CCc1ccccc1)C(=O)c1cccc(NC(=O)Cc2cccc(NC(=O)C3CCCN(C(=O)C4CCC4)C3)c2)c1 (stereo unspecified) -5.03%
COC(=O)CSc1ncnc2c1cnn2-c1ccc(C)cc1C 1.46%
O=C(Nc1cc(F)ccc1F)c1ccc2c(=O)n3c(nc2c1)CCC3 3.59%
Cc1ccc(C)c(NC(=O)NNC(=O)c2ccc3ccccc3c2O)c1 12.9%
COc1cccc(NC(=O)C2CCCN(c3ncnc4c3nc3n4CCCCC3)C2)c1 (stereo unspecified) -6.71%
O=C(CSc1nnnn1-c1ccccc1)NCc1ccco1 -4.53%
CC(=O)Oc1ccc(NC(=O)CCC2CCCCC2)c(C(=O)O)c1 4.74%
CC(C)(C)N1CC(c2nc3ccccc3n2Cc2ccc(F)cc2)CC1=O (stereo unspecified) -1.38%
COc1ccc(OC)c(S(=O)(=O)N2CCCC(C(=O)N3CCC(C(N)=O)CC3)C2)c1 (stereo unspecified) 6.48%
Cc1c(C(=O)c2cccc([N+](=O)[O-])c2)c2ccccn2c1CCC#N -5.93%
Cc1ccccc1CCNC(=O)C1CCC(=O)N(Cc2ccc(Cl)cc2)C1 (stereo unspecified) -4.94%
COC(=O)c1c(NC(=O)COC(=O)[C@@H](NS(=O)(=O)c2ccccc2)C(C)C)sc2c1CCC2 -4.52%
O=C(NCCOc1ccccc1)N1[C@H]2CC[C@@H]1C=C(c1ccc(F)cc1OCc1ccccc1)C2 -2.49%
CCn1cc(C(=O)NCCO)c(=O)c2cc(F)c(N3CCN(C)CC3)cc21 -4.27%
Cn1nnc(NC(=S)NC(=O)c2ccccc2)n1 22.4%
O=C1NC[C@@H](c2ccccc2)OC(=O)[C@H](Cc2ccc(F)cc2)CC/C=C/C[C@H]1CC(=O)N(CCO)Cc1ccccc1 -11.5%
COc1ccc2nc(C)cc(Nc3cccc(C(=O)O)c3)c2c1 -1.48%
CC(=O)n1cc([C@@H]2C=C(C(=O)N3CCN(Cc4ccc5c(c4)OCO5)CC3)O[C@H](OCc3ccc(CO)cc3)C2)c2ccccc21 -4.81%
Cc1cc(C)cc(C(=O)NC(=S)Nc2ccc3[nH]c(=O)[nH]c3c2)c1 5.23%
CCn1c(SC(C)C(=O)Nc2ccc(N3CCOCC3)cc2)nnc1-c1ccco1 (stereo unspecified) 1.69%
Cc1ccc(S(=O)(=O)N2CCN(C(=O)COC(=O)c3c(C)cc(C)cc3C)CC2)c(C)c1 -3.37%
COC(=O)c1ccc(CNC(=O)C2CCC(=O)N(Cc3cccc(F)c3)C2)cc1 (stereo unspecified) 2.75%
O=C1c2cccc3cccc(c23)C(=O)N1c1cccc(O)c1 -10.1%
COc1ccccc1Nc1ncc(C(C)=O)c(C)n1 2.09%
Cc1cc(C)c(S(=O)(=O)c2ccccc2)c(OC(=O)c2c(F)cccc2Cl)n1 1.34%
CCC(=O)c1cc(F)ccc1OCC(=O)Nc1ccc2c(c1)OCCO2 -4.48%
CCCCN1C(=O)C(CC(=O)NCc2cccs2)CC(C(=O)N2CCCCCC2)=C1C (stereo unspecified) 0.62%
Cc1ccc(-c2cc(C(=O)NCc3cn(C)nc3C)c3cc(Br)ccc3n2)cc1 -8.1%
COc1ccc(-n2c(SCC(=O)NCc3ccco3)nnc2-c2c[nH]c3ccccc23)cc1 -1.54%
COc1cccc(CNCCc2c[nH]c3ccccc23)c1OCc1ccccc1F -8.42%
CC1=C(C(=O)N2CCOCC2)CC(CC(=O)NCc2cccc3ccccc23)C(=O)N1CCC1=CCCCC1 (stereo unspecified) 0.96%
COc1ccc(-n2c(C)cc(C(=O)CN3C(=O)NC4(CCc5ccccc54)C3=O)c2C)cc1 (stereo unspecified) -7.44%
CCNC(=O)CCc1nc(-c2ccc(C(C)(C)C)cc2)no1 1.74%
Cc1cc(=O)[nH]c(Nc2cccc(Br)c2)n1 -7.26%
Cc1ccc(NC(=O)c2cnc(SCC(=O)NCC3CCCO3)n(C)c2=O)cc1 (stereo unspecified) 21.4%
COc1ccc(C(=O)C2CCCN(C(=O)c3ccc(OC)o3)C2)c(C)c1 (stereo unspecified) -1.21%
O=C(Nc1ccc(C2CC2(Cl)Cl)cc1)c1cccc([N+](=O)[O-])c1 (stereo unspecified) -15.5%
COc1ccccc1CN1CCCC(N2CCN(c3ccc(F)cc3)CC2)C1 (stereo unspecified) -7.29%
CC(NC(=O)COc1ccccc1)C(=O)NC1=NCCS1 (stereo unspecified) 8.32%
CCN(CC(=O)NCc1cccs1)C(=O)c1ccccc1F 0.45%
O=C(Nc1ccc2c(c1)OCCO2)C(C1CC1)N1CCC(Cc2ccccc2)CC1 (stereo unspecified) -15.2%
O=C(c1ccc(C(F)(F)F)cc1)C1CCCN(C(=O)c2csnn2)C1 (stereo unspecified) 5.9%
CCc1ccccc1NC(=O)CCOc1ccccc1 -7.57%
O=C(Nc1ccc(F)cc1)C1CCCN(S(=O)(=O)c2ccc(-n3cnnn3)cc2)C1 (stereo unspecified) 8%
CCn1c(SCC(=O)NC2CC2)nnc1-c1ccccn1 -4.53%
CN(C(=O)COC(=O)c1cc(-c2ccco2)nc2ccccc12)C1CCS(=O)(=O)C1 (stereo unspecified) -1.7%
COc1ccc(CCNC(=O)COC(=O)c2ccc[nH]c2=O)cc1 11.3%
CCOC(=O)c1ccc(S(=O)(=O)N(CCO)Cc2cc3cc(OC)c(OC)cc3[nH]c2=O)cc1 -7.09%
CN(CC(=O)Nc1c(Cl)cccc1Cl)C(=O)c1ccncc1 0.17%
Cc1cc2c(cc1C)[n+](C)cn2CC(O)COCC1CC=CCC1 (stereo unspecified) 4.04%
CCOc1ncccc1C(=O)Nc1ccc2c(c1)OCCO2 -0.95%
COc1cc2c(cc1OC)CN(C(C)C(=O)Nc1cccc(S(=O)(=O)N3CCOCC3)c1)CC2 (stereo unspecified) 1.73%
